An excerpt weighted towards active compounds, which were near 22% of everything screened.
CYP2C9 inh: blocks human cytochrome P450 2C9. P11712. CYP2C9 Supersomes, luciferin-H conversion, luminescence. inhibition, % at 5 µM. hit rate 20% among 96,000. AID 777;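 active = blocking of liver enzyme CYP2C9 beyond about 50% at 5 µM, limit read from the data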
Target sequence (P11712 whole entry, looked up): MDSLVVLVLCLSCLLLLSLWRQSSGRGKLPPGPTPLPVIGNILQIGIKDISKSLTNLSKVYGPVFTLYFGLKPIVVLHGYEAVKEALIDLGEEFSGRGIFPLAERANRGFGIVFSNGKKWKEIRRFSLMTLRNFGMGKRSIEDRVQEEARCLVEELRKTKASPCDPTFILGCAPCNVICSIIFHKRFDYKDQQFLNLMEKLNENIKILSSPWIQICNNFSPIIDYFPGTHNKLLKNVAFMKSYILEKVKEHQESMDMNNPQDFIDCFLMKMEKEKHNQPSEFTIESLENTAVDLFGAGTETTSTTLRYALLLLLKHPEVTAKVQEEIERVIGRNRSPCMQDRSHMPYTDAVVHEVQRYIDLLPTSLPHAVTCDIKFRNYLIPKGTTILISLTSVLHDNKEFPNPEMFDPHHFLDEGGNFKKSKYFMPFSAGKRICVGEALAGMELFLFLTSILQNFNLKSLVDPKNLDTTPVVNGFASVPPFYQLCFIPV
Measles CPE: protection of cells from measles virus; Measles virus-infected cells, CPE protection, absorbance; hit rate 1.5% among 140,000; protection (pct of control), % at 4 µM; in the data active = protection mostly above about 24%, no sharp cut-off; inactive = mostly below about 26%
CYP2C19 inh: blocks human cytochrome P450 2C19 | AID 778 | P33261 | hit rate 21% among 96,000 | CYP2C19 Supersomes, luciferin-H EGE luminescence, 30 min | inhibition, % at 5 µM;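 active = CYP2C19 inhibition above a set limit at 5 µM in the primary screen, cut at about 50% in these data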
CYP2C19 activ: cytochrome P450 2C19 (human) activation | 96,000 tested, under 10 active | activation factor at 5 µM | recombinant CYP2C19, luciferin-H EGE luminescence; active compounds read high; 0 = fully inhibited enzyme, 1 = untreated enzyme;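 active = activation factor of at least 2 at 5 µM in the primary screen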
CYP2C9 activ: activators of human CYP2C9; P11712; recombinant CYP2C9, luciferin-H conversion, luminescence; active compounds read high; factor 1 = untreated enzyme, 0 = blocked; activation factor at 5 µM; hit rate 1.4% among 96,000; AID 1024;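 active = activation factor of 2 or more for CYP2C9 at a 5 µM dose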
Of the large screens only hits and unclear results are named; the others gave an inactive call.

CC(=O)Oc1c(Cl)cc(Cl)cc1/C=C/c1ccc2ccccc2n1	none
O=C(c1ccco1)N1CCN(c2ncnc3sc4c(c23)CCC4)CC1	CYP2C9 inh 86.3, CYP2C19 inh 72.2
Cc1cccc(N(CC(=O)NC2CCCCC2)C(=O)c2ccc(C)s2)c1	CYP2C9 inh 59.7
COCn1c(-c2ccc(OC)cc2)nc2ccccc21	none (no result: CYP2C9 inh, CYP2C19 inh, CYP2C19 activ, CYP2C9 activ)
CCN(CC)Cc1c[nH]c2c(C(=O)OC)cccc12	none (no result: CYP2C9 inh, CYP2C19 inh, CYP2C19 activ, CYP2C9 activ)
CCC1CCCCN1Cc1ccc(OC)c(C)c1C (stereo not drawn)	none
COc1ccc(C(=O)c2ccc(OC)c(OC)c2)cc1	none
Cc1ccc(C(C(=O)NC2CCCC2)N(Cc2cccs2)C(=O)c2csnn2)o1 (stereo not drawn)	none (no result: CYP2C9 inh, CYP2C19 inh, CYP2C19 activ, CYP2C9 activ)
CCOC(=O)C1C(=O)CC(C)(O)C(C(=O)OCC)C1c1ccccc1OC (stereo not drawn)	none
Cc1nn2c(SCC(=O)c3cccs3)cc(C(C)(C)C)nc2c1-c1ccccc1	none (no result: CYP2C9 inh, CYP2C19 inh, CYP2C19 activ, CYP2C9 activ)
Cc1onc(-c2ccccc2Cl)c1C(=O)Nc1cccc(-c2nc3ncccn3c2C)c1	CYP2C9 inh 52.4, CYP2C19 inh 54.8
O=C(COC(=O)Cc1cccc2ccccc12)Nc1ccccc1-c1ccccc1	none (no result: CYP2C9 inh, CYP2C19 inh, CYP2C19 activ, CYP2C9 activ)
Cc1cc(C)c(-c2csc(Cc3nc(-c4cc5ccccc5oc4=O)cs3)n2)cc1C	none (no result: CYP2C9 inh, CYP2C19 inh, CYP2C19 activ, CYP2C9 activ)
O=C(c1ccccc1F)N1CCN(Cc2ccccc2F)CC1	CYP2C9 inh 59, CYP2C19 inh 96
COc1cc(C(=O)Nc2ccccc2-c2nnn(CC(N)=O)n2)cc(OC)c1OC	CYP2C9 inh 78
COc1ccc(C)cc1NC(=S)NNC(=O)c1ccccc1Cl	CYP2C19 inh 61
CCC(CC)C(=O)Nc1cccc(C(=O)Nc2ccc(S(=O)(=O)Nc3ccc(C)cc3)cc2)c1	CYP2C9 inh 90.5, CYP2C19 inh 86.8
Cc1ccc(-n2c(C)cc(-c3csc(N)n3)c2C)cc1	Measles CPE 52 (no result: CYP2C9 inh, CYP2C19 inh, CYP2C19 activ, CYP2C9 activ)
COCCCNC(=O)c1c(N)n(-c2cccc(S(N)(=O)=O)c2)c2nc3ccccc3nc12	Measles CPE 41.7
Cn1c(NCc2ccccc2O)nc2ccccc21	Measles CPE 28, CYP2C19 inh 64
CCOC(=O)CN1C(=O)CN(c2ccc(C)c(C)c2)C1=O	none (no result: CYP2C9 inh, CYP2C19 inh, CYP2C19 activ, CYP2C9 activ)
CC(=O)OCc1c(C(F)(F)F)nn(C)c1Oc1ccccc1	CYP2C19 inh 91.7
Cc1cccc(NS(=O)(=O)c2cc(C(=O)OCC(=O)Nc3cc(C)on3)ccc2C)c1	CYP2C9 inh 84
CCOc1ccccc1NC(=O)CSc1nc2c(c(=O)n1C)SC(C)C2 (stereo not drawn)	CYP2C9 inh 61.3
CCC(=O)Nc1ccc(/C(C)=N\NS(=O)(=O)c2ccc(C)cc2)cc1	CYP2C9 inh 61
CCOc1cc2c(cc1OCC)C(c1ccccc1)N(c1ccccc1)C(=O)C2 (stereo not drawn)	none (no result: CYP2C9 inh, CYP2C19 inh, CYP2C19 activ, CYP2C9 activ)
CCCCC(c1nnnn1CC1CCCO1)N1CCN(c2cc(Cl)ccc2C)CC1 (stereo not drawn)	CYP2C9 inh 90.3, CYP2C19 inh 95.7
CCC(C)N(C)Cc1cccc(C2(O)CCN(S(=O)(=O)c3ccc(F)c(C)c3)CC2)c1 (stereo not drawn)	none (no result: CYP2C9 inh, CYP2C19 inh, CYP2C19 activ, CYP2C9 activ)
Cc1ccc(S(=O)(=O)/N=C2/C=C(C3C(=O)CC(C)(C)CC3=O)C(=O)c3ccccc32)cc1	CYP2C9 inh 62
Cc1ccc(C(C)NC(=O)/C(C#N)=C\c2c(C)[nH]c3ccccc23)cc1 (stereo not drawn)	CYP2C9 activ 2.1
CN(Cc1ccccc1)S(=O)(=O)c1ccc2c(c1)NC(=O)CC(=O)N2	none (no result: CYP2C9 inh, CYP2C19 inh, CYP2C19 activ, CYP2C9 activ)
COCCCn1c(Cc2csc(Nc3ccc(F)cc3)n2)nnc1SCC(N)=O	none
CC(c1ccccc1C(O)(c1ccccc1)c1ccccc1)N(C)C (stereo not drawn)	none (no result: CYP2C9 inh, CYP2C19 inh, CYP2C19 activ, CYP2C9 activ)
Cn1c(CC2C(=O)Nc3ccc(Br)cc32)nc2ccccc2c1=O (stereo not drawn)	CYP2C9 inh 81.9
COc1ccccc1NC(=O)CSc1nnc(CC(=O)Nc2cccc(C(F)(F)F)c2)n1C	CYP2C19 inh 50.9
COc1ccc(S(=O)(=O)N2CCCCC2)cc1NS(=O)(=O)c1cc(Cl)ccc1Cl	none (no result: CYP2C9 inh, CYP2C19 inh, CYP2C19 activ, CYP2C9 activ)
Cc1ccc(-n2nc3ccc(NC(=O)/C=C/c4ccco4)cc3n2)cc1	none (no result: CYP2C9 inh, CYP2C19 inh, CYP2C19 activ, CYP2C9 activ)
COc1ccc(-c2cc(C(=O)OCC(=O)Nc3cc(C)on3)c3ccccc3n2)cc1OC	CYP2C19 inh 53
NNc1nc2c(F)cc(F)cc2s1	none (no result: CYP2C9 inh, CYP2C19 inh, CYP2C19 activ, CYP2C9 activ)
c1ccc2c(CNc3ccc(CNc4ncn[nH]4)cc3)cccc2c1	none (no result: CYP2C9 inh, CYP2C19 inh, CYP2C19 activ, CYP2C9 activ)
O=C(CNCC1CCCO1)N1CCCc2ccccc21 (stereo not drawn)	none
CCn1c(=O)n(CC(=O)N2CC(C)CC(C)C2)c(=O)c2ccccc21 (stereo not drawn)	none
Cn1cccc1C(=O)OCc1cc(Cl)cc2c1OCOC2	CYP2C9 activ 2.2
c1ccc2[nH]c(CSc3nc4ccccc4o3)nc2c1	CYP2C9 inh 70, CYP2C19 inh 100
CCNC(=O)CSc1nnc(-c2ccccc2)n1-c1ccc(OCC)cc1	CYP2C9 inh 60
CCOC(=O)Cn1nc(-c2ccccc2)c2ccccc2c1=O	none
Brc1cccc(-c2nc(-c3ccncc3)no2)c1	CYP2C9 inh 52, CYP2C19 inh 97
CCOC(=O)CCCNC(=O)COC(=O)[C@@H]1CCCN1S(=O)(=O)c1ccc(Cl)cc1	none (no result: CYP2C9 inh, CYP2C19 inh, CYP2C19 activ, CYP2C9 activ)
COC(=O)c1ccc(NC(=S)Nc2ccc3ccccc3c2)cc1	none
C=CCOn1c(=O)c(-c2cccs2)[n+]([O-])c2ccccc21	CYP2C9 inh 68, CYP2C19 inh 57
COC(=O)C1=C(C)NC(C)=C(C(=O)OC)C1c1ccccc1OCc1c(C)no[n+]1[O-]	CYP2C9 inh 89.2, CYP2C19 inh 70.6
CCOc1ccc2c(c1)C(c1ccccc1)=NNC(c1ccccc1)=N2	none (no result: CYP2C9 inh, CYP2C19 inh, CYP2C19 activ, CYP2C9 activ)
Cc1ccc([N+](=O)[O-])cc1NC(=O)CCCOc1ccccc1	CYP2C9 activ 2.3
COc1ccccc1-n1nnnc1SCc1cc2c(cc1Br)OCO2	CYP2C9 inh 55
CCOc1ccc(-c2[nH]ncc2Oc2ccccc2OC)c(O)c1	CYP2C9 inh 98, CYP2C19 inh 99
CCc1ccccc1N(C1=NCCCS1)S(=O)(=O)c1ccc(C(C)(C)C)cc1	none (no result: CYP2C9 inh, CYP2C19 inh, CYP2C19 activ, CYP2C9 activ)
CCOc1ccc(C(CCc2ccccc2)NC(=O)c2ccccc2F)cc1OCC (stereo not drawn)	CYP2C9 inh 78.1, CYP2C19 inh 77.2
